# Most compounds without a hit are left out; they make up all but 11% or so of the library.
# Luciferase inh: inhibitors of firefly (Photinus pyralis) luciferase. P08659. purified P. pyralis luciferase, luminescence, biochemical. Potency, µM (series often up to 115 µM), actives largely listed as inhibitors. 76,000 tested, 2.5% active; active = well fitted curve in the direction sought with a large enough effect; inconclusive = small, poorly fitted or top-dose-only effect, or another doubt; inactive = no such curve, though single readings can be large; an effect the other way counts as inactive or inconclusive; also: % is scaled to controls: 0 for no effect and ±100 for the full control effect; nearly all actives have a fitted effect of over 65% in size
#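 Biochemical qHTS: compound (6-point titration) added to 10uM D-luciferin plus 10uM ATP in Tris acetate pH 7.5 buffer with Mg, Tween-20 and BSA, then purified enzyme at 10nM; light output imaged.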
# hNpr1 antagonist: human Npr1 receptor antagonism | P16066 | HEK293 hNpr1 GloSensor cGMP, ANP-stimulated luminescence | Potency, µM (highest dose often 46.3 µM), without a hit: top-dose activity change, negative = inhibition, most hits filed as inhibitors | 76,000 tested, 1.6% active; also: % is scaled to controls: 0 for no effect and ±100 for the full control effect; nearly all actives have a fitted effect of over 60% in size
#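 HEK293 cells stably expressing human Npr1 and cGMP GloSensor pGS-40F, loaded 2 h with 2% GloSensor reagent, given compound 30 min at room temperature. Luminescence read before and 20 min after 0.1 nM hNppA.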
# HEK cytotox: cytotoxic compounds in HEK 293 cells; HEK 293 viability, ATP luminescence (CellTiter-Glo), 48-72 h; Potency, µM (titrated, usually from 115 µM), inactives show at the top dose activity change, negative = cytotoxicity, hits mostly inhibitors; 94,000 tested, 6.6% active; AID 1345083; active = well fitted curve in the direction sought with a large enough effect; inconclusive = small, poorly fitted or top-dose-only effect, or another doubt; inactive = no such curve, though single readings can be large; an effect the other way counts as inactive or inconclusive; also: % is scaled to controls: 0 for no effect and ±100 for the full control effect; nearly all actives have a fitted effect of over 60% in size
#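 ATP-coupled CellTiter-Glo luminescence served as viability read-out, recorded 10 min after reagent addition at room temperature. HEK 293 cells, 250 cells/well, had been incubated with pintool-transferred compound for 48 or 72 hr at 37 degree Celsius.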
# NIH3T3 tox: NIH 3T3 cell cytotoxicity | NIH 3T3 viability, CellTiter-Glo ATP luminescence, 48-72 h | 94,000 tested, 4.3% active | Potency, µM (highest dose often 96.7 µM), inactives show at the highest dose activity change, negative = cytotoxicity, hits mostly inhibitors; active = well fitted curve in the direction sought with a large enough effect; inconclusive = small, poorly fitted or top-dose-only effect, or another doubt; inactive = no such curve, though single readings can be large; an effect the other way counts as inactive or inconclusive; also: % is scaled to controls: 0 for no effect and ±100 for the full control effect; nearly all actives have a fitted effect of over 55% in size
#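 ATP-dependent luminescence (CellTiter-Glo) served as the viability signal for NIH 3T3 cells treated with compound for 48 or 72 hr at 37 °C.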
# NPR1 antag cnf: hNpr1 antagonism, confirmation assay. shares compounds with hNpr1 antagonist. HEK293 hNpr1 cGMP GloSensor luminescence, ANP-stimulated. Potency, µM (doses to about 57.6 µM), for inactives: at the highest dose activity change, negative = inhibition, hits mostly inhibitors. 1,400 tested, 76% active; also: nearly all actives have a fitted effect of over 70% in size
# Npr2 selectivity: hNpr2 antagonism, selectivity versus Npr1. shares compounds with hNpr1 antagonist. HEK293 hNpr2 GloSensor cGMP luminescence, CNP-stimulated. Potency, µM (top dose mostly 57.6 µM), inactives show at the highest dose activity change, negative = inhibition, actives largely listed as inhibitors. 1,400 tested, 67% active; also: nearly all actives have a fitted effect of over 70% in size
# Target sequence (P20594 whole entry, looked up): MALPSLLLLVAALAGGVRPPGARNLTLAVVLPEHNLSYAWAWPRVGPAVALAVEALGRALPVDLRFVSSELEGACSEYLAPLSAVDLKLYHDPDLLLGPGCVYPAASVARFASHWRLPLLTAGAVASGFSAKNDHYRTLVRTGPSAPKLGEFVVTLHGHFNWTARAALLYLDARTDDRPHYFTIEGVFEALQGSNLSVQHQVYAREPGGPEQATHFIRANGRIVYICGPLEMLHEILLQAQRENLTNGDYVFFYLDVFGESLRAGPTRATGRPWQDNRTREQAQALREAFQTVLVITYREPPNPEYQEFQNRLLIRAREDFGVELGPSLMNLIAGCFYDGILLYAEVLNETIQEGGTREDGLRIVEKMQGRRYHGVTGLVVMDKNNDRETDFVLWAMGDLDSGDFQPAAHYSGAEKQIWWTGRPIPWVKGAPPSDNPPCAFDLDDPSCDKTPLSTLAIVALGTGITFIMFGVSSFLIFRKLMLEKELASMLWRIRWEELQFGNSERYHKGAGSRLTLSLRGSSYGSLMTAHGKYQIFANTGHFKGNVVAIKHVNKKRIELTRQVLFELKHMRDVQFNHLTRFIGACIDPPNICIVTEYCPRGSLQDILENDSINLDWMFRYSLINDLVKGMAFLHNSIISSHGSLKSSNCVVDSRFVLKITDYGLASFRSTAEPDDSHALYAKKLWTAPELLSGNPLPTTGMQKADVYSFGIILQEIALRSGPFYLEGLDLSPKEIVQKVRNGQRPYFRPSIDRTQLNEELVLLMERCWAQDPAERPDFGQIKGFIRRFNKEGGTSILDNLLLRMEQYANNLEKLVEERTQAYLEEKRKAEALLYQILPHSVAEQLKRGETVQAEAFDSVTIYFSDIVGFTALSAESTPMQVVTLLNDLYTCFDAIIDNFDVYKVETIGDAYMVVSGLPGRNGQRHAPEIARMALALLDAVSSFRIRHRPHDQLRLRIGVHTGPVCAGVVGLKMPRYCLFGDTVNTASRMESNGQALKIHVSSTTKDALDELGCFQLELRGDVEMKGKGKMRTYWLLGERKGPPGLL
# FLuc inh counter: FLuc enzyme inhibition, Npr1 counter-screen | shares compounds with hNpr1 antagonist | purified FLuc enzyme, luminescence, Km substrate | Potency, µM (highest dose often 57.6 µM), without a hit: at the highest dose activity change, negative = inhibition, usual class: inhibitors | 1,400 tested, 0.7% active | AID 1347047; active = well fitted curve in the direction sought with a large enough effect; inconclusive = small, poorly fitted or top-dose-only effect, or another doubt; inactive = no such curve, though single readings can be large; an effect the other way counts as inactive or inconclusive; also: 0% is about no effect
# GloSensor cGMP: control cell line activity, Npr1 antagonist counter-screen. AID 1347051. HEK293 GloSensor cGMP, SNP-stimulated, luminescence. 1,400 tested, 69% active. shares compounds with hNpr1 antagonist. Potency, µM (highest dose often 57.6 µM), for the others: at the highest dose activity change, negative = inhibition, usual class: inhibitors; also: % is scaled to controls: 0 for no effect and ±100 for the full control effect; nearly all actives have a fitted effect of over 70% in size
# * = called active by the depositor; i = inactive; ? = inconclusive; · = not tested or not shown; [ ] = another dose, or the depositor's remark. Unless noted, calls follow the shape of the full dose curve. Potency is read from the fitted curve at half-maximal effect.
SMILES,Luciferase inh,hNpr1 antagonist,HEK cytotox,NIH3T3 tox,NPR1 antag cnf,Npr2 selectivity,FLuc inh counter,GloSensor cGMP
CC1=C[C@@H](CNC(=O)c2cnccn2)[C@H](C(C)C)C[C@H]1Cc1nc2ccccc2n1C,i,?,?,?,·,·,·,·
CN(C)C(=O)c1ccnc(-c2nnc3ccc(NC4CCCCC4)nn23)c1,i,4%[70.6 µM],1%[172 µM],?,·,·,·,·
O=C(COc1ccccc1)N1CCCCC1c1nc(CCOCC2CCOCC2)no1 (stereo not drawn),·,·,?,-27%,·,·,·,·
O=C(c1ccc2c(c1)OCO2)N1CCC2(CC1)N=C(c1ccc(Br)cc1)NO2,i,13µM*,?,?,22µM*,19µM*,-2%,17µM*
OCC1(CCOc2ccccc2)CCN(c2nnnn2-c2ccccc2)CC1,i,0%,?,?,·,·,·,·
CC(C)(C)C1CCC2(CC1)NC(=O)N(CC(=O)Nc1ccc(F)cc1F)C2=O (stereo not drawn),i,-7%,?,-42%,·,·,·,·
CN(C)C(=O)N1CCCC1C(=O)N1CCC(N2CCOCC2=O)CC1 (stereo not drawn),·,·,i,0%,·,·,·,·
COc1ccc(Cn2c(C3CCN(C(=O)Cc4ccccc4Cl)CC3)n[nH]c2=O)cc1,i,-4%,-24%,-23%,·,·,·,·
O=C(CC1CCCCC1)N1CCC(c2noc(COc3ccc(F)cc3)n2)CC1,i,7.1µM*,?,?,12µM*,14µM*,-7%,14µM*
COc1ccc(CN2C=C(C(=O)OCc3noc(-c4ccc(C)cc4)n3)C(C)=NS2(=O)=O)cc1,i,10µM*,-27%,?,15µM*,14µM*,0%,12µM*
CN1CC(=O)N(C2CCCC2)Cc2c1ncnc2N1CCCC1,·,·,-22%[172 µM],-10%[138 µM],·,·,·,·
COc1ccc(CN2C=C(C(=O)OCc3nc(C4CC4)no3)C(C)=NS2(=O)=O)cc1,i,-27%,?,?,·,·,·,·
O=C(c1ccccc1)N1CCc2sc(C(=O)N3CCN(c4ccccc4)CC3)cc2C1,i,10µM*,?,?,22µM*,27µM*,-4%,22µM*
O=C1Nc2ccccc2CC12CCN(CC1CC1)CC2,i,2%[70.6 µM],-24%[172 µM],-5%[138 µM],·,·,·,·
O=C(c1ccc2c(c1)OCO2)N1CCCC2(CNc3ncccc3[S+](=O)([O-])N2)C1 (stereo not drawn),·,·,-14%,-21%,·,·,·,·
Cc1c(C(=O)N(C)Cc2cc(-c3cccnc3)no2)oc2c(F)cccc12,i,?,?,?,?,-24%,6%,0%
CCN1c2cc(C(=O)Nc3cc(OC)cc(OC)c3)ccc2C(=O)N2CCCCC21 (stereo not drawn),i,-7%,?,-22%,·,·,·,·
CCNc1cc(N2CCC(CCC(=O)N3CCN(c4cccc(OC)c4)CC3)CC2)ncn1,i,11µM*,35µM*,?,17µM*,19µM*,-19%,17µM*
CCc1noc(CC2CCOC3(CCN(S(=O)(=O)c4ccccc4Cl)CC3)C2)n1 (stereo not drawn),i,?,?,-23%,22µM*,22µM*,-1%,17µM*
O=C(CCC1CCN(c2cc(NC3CC3)ncn2)CC1)N1CCN(c2ccccc2F)CC1,i,13µM*,?,?,24µM*,22µM*,-23%,24µM*
COc1ccccc1Nc1ncc2c(n1)CN(C(=O)c1ccccc1)CCN2,i,32µM*,?,?,40µM*,?,-11%[86.2 µM],40µM*
COc1ccc(C2(C(=O)N3CCC(Cc4nc(-c5ccc(F)cc5)no4)CC3)CC2)cc1,i,5.6µM*,?,?,4.8µM*,6.1µM*,0%,6.1µM*
O=C(Cc1c[nH]c2ncc(-c3ccccc3)cc12)N1CC[S+](=O)([O-])CC1,?,0%[70.6 µM],-1%[172 µM],?,·,·,·,·
O=C(Cc1c[nH]c2ncc(-c3ccc(Oc4ccccc4)cc3)cc12)N1CCOCC1,i,10µM*,56µM*,?,13µM*,18µM*,?,11µM*
CO[C@H]1CN(C2CCN(C(=O)Cn3nc(C(F)(F)F)cc3C)CC2)[C@H]1c1cccnc1,·,·,-1%,-19%,·,·,·,·
SMILES,Luciferase inh,hNpr1 antagonist,HEK cytotox,NIH3T3 tox,NPR1 antag cnf,Npr2 selectivity,FLuc inh counter,GloSensor cGMP
COc1ccc(CN2C=C(C(=O)OCc3noc(-c4ccc(C)c(C)c4)n3)C(C)=NS2(=O)=O)cc1,i,?,?,-25%,·,·,·,·
COc1ccc(C(=O)N2CCC3(CC2)N=C(c2ccc(Cl)cc2)NO3)cc1OC,i,11µM*,?,-29%,11µM*,12µM*,0%,9.7µM*
O=C(c1cccs1)N1CCC2(CC1)CC(Cc1ccc(F)cc1)CCO2 (stereo not drawn),i,11µM*,?,?,27µM*,27µM*,-2%,27µM*
Cc1ccc(NC(=O)c2cc3n(n2)CC(c2ccc(Cl)cc2)OC3)cc1 (stereo not drawn),i,?,?,?,·,·,·,·
Cc1cc(C)nc(N2CC3(COCC(=O)N(Cc4cccc(OC(F)(F)F)c4)C3)C2)n1,i,8%[70.6 µM],?,-7%[138 µM],·,·,·,·
CC(C)c1ccc(CC(=O)N2CCCc3ncc(C(=O)Nc4ccccn4)cc32)cc1,i,20µM*,32µM*,100µM*,11µM*,18µM*,-1%[86.2 µM],11µM*
O=C1N(C2CCN(Cc3ccc(C(F)(F)F)cc3)CC2)Cc2cccn21,·,·,?,-29%,15µM*,17µM*,-3%,12µM*
O=C(c1ccc(F)cc1F)N1CCC2(CC1)N=C(c1ccc(Cl)cc1)NO2,i,14µM*,?,?,24µM*,24µM*,-4%,22µM*
O=C(C1CC1)N1CCc2nc(-c3ccccc3)nc(-c3ccc(Cl)cc3)c2C1,i,-30%,-17%,-23%,·,·,·,·

# Screening results (PubChem)
